About 3,700 (0.93%) of roughly 400,000 compounds were called active. About 3% were inconclusive and are not listed. The calls are words filed in the database; no cut-off is given here. The full list was thinned out, with actives kept by preference.
molecular target: T1, Vitamin D3 receptor (Homo sapiens) (UniProt P11473); experiment: Inhibitors of the vitamin D receptor (VDR): qHTS. [Related pubchem assays (depositor defined):AID504855]; format: functional
T1 sequence (whole entry): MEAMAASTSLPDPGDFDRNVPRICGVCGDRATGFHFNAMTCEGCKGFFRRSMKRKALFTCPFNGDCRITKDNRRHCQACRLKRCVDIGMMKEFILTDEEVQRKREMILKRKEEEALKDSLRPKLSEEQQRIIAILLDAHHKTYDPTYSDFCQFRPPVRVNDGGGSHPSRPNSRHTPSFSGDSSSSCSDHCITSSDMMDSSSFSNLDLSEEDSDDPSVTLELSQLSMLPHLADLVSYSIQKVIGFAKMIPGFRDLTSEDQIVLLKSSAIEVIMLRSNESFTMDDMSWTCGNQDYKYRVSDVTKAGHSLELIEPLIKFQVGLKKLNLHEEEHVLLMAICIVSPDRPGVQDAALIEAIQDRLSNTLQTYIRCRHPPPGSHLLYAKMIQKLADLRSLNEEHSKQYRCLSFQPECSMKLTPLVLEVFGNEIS

Compound	Potency
Cl[Te]1(Cl)OCCO1	3.16 µM (active)

Reference: ChEMBL document CHEMBL1201862, “PubChem BioAssay data set” (2004)
